HT1080NT lethal: kills 2HG-producing HT-1080-NT fibrosarcoma cells; HT-1080-NT fibrosarcoma viability, CellTiter-Glo ATP luminescence, 48 h; Potency, µM (doses to about 46.1 µM), for the others: at the top dose activity, negative = less viability, hits mostly cytotoxic; 1.6% of 360,000 active; AID 686970;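 further: NT is the 2HG producing partner of a matched IDH1 knockdown line; 0% = DMSO-treated cells and -100% = media-only wells without cells; nearly all actives have a fitted effect of over 55% in size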
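Luminescent CellTiter-Glo readout after 48 hours of compound exposure at 37 degrees C defined viability of HT-1080-NT cells. Activity was normalized to DMSO wells and cell-free media wells; concentration-response curves were fitted and assigned curve classes.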
SW480 rereplic: DNA re-replication induction in SW480 cells; AID 624297; Potency, µM (doses to about 46.1 µM), for the others: at the top dose re-replication activation, usual class: activators; 1.8% of 340,000 active; SW480 DNA re-replication, Hoechst DNA content imaging, 48 h; further: % of control where 0% means no effect; nearly all actives have a fitted effect of over 55% in size
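Cells (250 per well) received 23 nL compound or DMSO by pin tool and were kept 48 hr at 37 C, 5% CO2. Nuclei were then stained with Hoechst for 40 min and scanned for DNA content.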
KB-3-1 tox: kills parental KB-3-1 adenocarcinoma cells; KB-3-1 viability, CellTiter-Glo ATP luminescence, 72 h; AID 1347075; 1.4% of 400,000 active; Potency, µM (top dose mostly 46.1 µM), most hits filed as cytotoxic; further: on the % scale 0 is the no-effect control and ±100 the full control effect; nearly all actives have a fitted effect of over 60% in size
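KB-3-1 parental drug-naive adenocarcinoma cells in DMEM/10% FBS, incubated 72 h at 37 C with pin-transferred compounds across a concentration series. Viability by CellTiter-Glo luminescence; concentration-response curves fitted after normalization.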
KB-V1 MDR tox: KB-V1 MDR subline cytotoxicity | KB-V1 MDR cells viability, CellTiter-Glo, 72 h | Potency, µM (series often up to 46.1 µM), actives largely listed as cytotoxic | 3.4% of 400,000 active | AID 1347076; further: on the % scale 0 is the no-effect control and ±100 the full control effect; nearly all actives have a fitted effect of over 60% in size
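Luminescent ATP read-out (CellTiter-Glo, 10 min) measures survival of drug-selected KB-V1 MDR cells after 72 h, 37 degrees C compound exposure. Medium: phenol-red-free DMEM, 10% FBS. Values from fitted concentration-response curves.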
HT1080 IDH1KD tx: toxicity to HT-1080 IDH1 knockdown cells (counter line). Potency, µM (doses to about 46.1 µM), for inactives: top-dose activity, negative = toxicity, hits mostly cytotoxic. HT-1080 IDH1 knockdown viability, ATP luminescence, 48 h. 2% of 360,000 active;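 further: 0% = DMSO wells and -100% = cell-free medium wells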
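Cytotoxicity counter-line: IDH1KD HT-1080, 48 h, CellTiter-Glo. Curves classed by r2, magnitude and activity.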
MCF10A rerep: DNA re-replication induction in MCF 10a cells; AID 624296; 2.9% of 350,000 active; MCF 10A DNA re-replication, Hoechst nuclear intensity, 48 h; Potency, µM (highest dose often 46.1 µM), without a hit: at the highest dose activity, positive = re-replication, actives largely listed as activators; further: % of control where 0% means no effect; nearly all actives have a fitted effect of over 50% in size
The depositor's hits bear a star; [ ] = another dose, or the depositor's remark. Only some compounds are listed: those with a hit (about 7.9% of all), similar ones and a draw of the others. The call rests on the fitted dose curve; in most records, active means well fitted curve in the direction sought with a large enough effect; inconclusive means small, poorly fitted or top-dose-only effect, or another doubt; inactive means no such curve, though single readings can be large; an effect the other way counts as inactive or inconclusive. Potency means the concentration at half of the fitted maximal effect.

How did CCCN(Cc1nnc(-c2ccccc2Cl)o1)C(=O)c1oc2ccccc2c1C do in these assays?
HT1080NT lethal: 2.9%; SW480 rereplic: 16.0%; KB-3-1 tox: inconclusive; KB-V1 MDR tox: inconclusive; HT1080 IDH1KD tx: -14.8%; MCF10A rerep: inconclusive

How did CCCn1nc(C(=O)Nc2ccc3c(c2)OCO3)c2ccccc2c1=O do in these assays?
HT1080NT lethal: -6.0%; SW480 rereplic: 8.3%; KB-3-1 tox: inactive; KB-V1 MDR tox: inconclusive; HT1080 IDH1KD tx: -16.5%; MCF10A rerep: -0.9%

How did O=C(CCCCCn1c(SCc2ccncc2)nc2ccccc2c1=O)NCc1ccco1 do in these assays?
HT1080NT lethal: inconclusive; SW480 rereplic: 2.1%; KB-3-1 tox: inactive; KB-V1 MDR tox: inconclusive; HT1080 IDH1KD tx: 11.2µM*; MCF10A rerep: inconclusive

How did CCOc1ncccc1C(=O)Nc1ccccc1C(=O)NCc1ccc2c(c1)OCO2 do in these assays?
HT1080NT lethal: -5.2%; SW480 rereplic: 13.3%; KB-3-1 tox: inactive; KB-V1 MDR tox: 5.17µM*; HT1080 IDH1KD tx: -15.5%; MCF10A rerep: inconclusive

Results for O=C(NNC(=O)C(c1ccccc1)c1ccccc1)c1ccccn1 ?
HT1080NT lethal: inconclusive; SW480 rereplic: 4.11µM*; KB-3-1 tox: inconclusive; KB-V1 MDR tox: inconclusive; HT1080 IDH1KD tx: inconclusive; MCF10A rerep: inconclusive

Results for Nc1nc(SCc2cccnc2)c2ncn(C3OC(CO)C(O)C3O)c2n1 (centres undefined) ?
HT1080NT lethal: 21.4%; SW480 rereplic: -8.0%; KB-3-1 tox: inactive; KB-V1 MDR tox: inactive; HT1080 IDH1KD tx: 8.3%; MCF10A rerep: inconclusive

Results for C[C@H](O)[C@@H]1CN2CCc3c([nH]c4ccc(-c5ccc6c(c5)OCO6)cc34)[C@@H]2C[C@@H]1N(C)C(=O)NC1CCCCC1 ?
HT1080NT lethal: -0.1%; KB-3-1 tox: 0.581µM*; KB-V1 MDR tox: inconclusive; HT1080 IDH1KD tx: 0.6%

What do the screens show for `Cc1ccc(S(=O)(=O)NNC(=O)c2ccc(O)cc2)cc1`?
HT1080NT lethal: 11.0%; SW480 rereplic: -8.0%; KB-3-1 tox: inactive; KB-V1 MDR tox: inactive; HT1080 IDH1KD tx: 6.2%; MCF10A rerep: 1.8%

How did Cc1ccccc1OCC(=O)Nc1ccccc1NC(=O)c1ccco1 do in these assays?
HT1080NT lethal: 3.6%; SW480 rereplic: 1.5%; KB-3-1 tox: inactive; KB-V1 MDR tox: inactive; HT1080 IDH1KD tx: 3.8%; MCF10A rerep: 12.5%

What do the screens show for `Cc1oc2c(c(C)cc3oc(=O)c(CC(=O)N[C@@H](CCCNC(N)=O)C(=O)O)c(C)c32)c1C`?
HT1080NT lethal: 8.8%; SW480 rereplic: -2.5%; KB-3-1 tox: inactive; KB-V1 MDR tox: inactive; HT1080 IDH1KD tx: 0.0%; MCF10A rerep: -5.7%

How did CCc1c(C(=O)NC2CCCCC2)[nH]c(C)c1C(C)=O do in these assays?
HT1080NT lethal: 13.5%; SW480 rereplic: -18.9%; KB-3-1 tox: inactive; KB-V1 MDR tox: 18.4µM*; HT1080 IDH1KD tx: 18.1%; MCF10A rerep: 13.5%

How did Cc1ccccc1-n1ncc2c1CC(C)(C)CC2NC(=O)CCCN1CCCC1=O (centres undefined) do in these assays?
HT1080NT lethal: -1.9%; SW480 rereplic: -14.0%; KB-3-1 tox: inactive; KB-V1 MDR tox: inconclusive; HT1080 IDH1KD tx: -5.6%; MCF10A rerep: 2.5%

What do the screens show for `COc1ccccc1-n1c(SCC(=O)Nc2ccc3c(c2)OCO3)nc2c(c1=O)SCC2`?
HT1080NT lethal: -3.3%; SW480 rereplic: 0.6%; KB-3-1 tox: inactive; KB-V1 MDR tox: 7.31µM*; HT1080 IDH1KD tx: -1.8%; MCF10A rerep: 17.2%

What do the screens show for `O=C(CCCCCn1c(=S)[nH]c2ccc(N3CCOCC3)cc2c1=O)NCc1cccc(Cl)c1`?
HT1080NT lethal: 2.7%; SW480 rereplic: inconclusive; KB-3-1 tox: inactive; KB-V1 MDR tox: inactive; HT1080 IDH1KD tx: -10.0%; MCF10A rerep: 16.4µM*

What do the screens show for `CN(C)c1ccc(-c2n[nH]c(=S)n2-c2ccccc2)cc1`?
HT1080NT lethal: 0.5%; SW480 rereplic: -10.5%[1.84 µM]; KB-3-1 tox: inactive; KB-V1 MDR tox: inactive; HT1080 IDH1KD tx: -4.2%; MCF10A rerep: 20.6%

What do the screens show for `Cc1cc(C)c2[nH]c(=O)c(CN(Cc3nnnn3C3CCCC3)C3CCCCC3)cc2c1`?
HT1080NT lethal: 6.4%; SW480 rereplic: -4.6%; KB-3-1 tox: inactive; KB-V1 MDR tox: inactive; HT1080 IDH1KD tx: 19.2%; MCF10A rerep: -0.7%

What do the screens show for `COc1ccc(OCCN2CCN(S(=O)(=O)c3ccccc3C(F)(F)F)CC2)cc1`?
HT1080NT lethal: -9.5%; SW480 rereplic: -4.9%; KB-3-1 tox: inconclusive; KB-V1 MDR tox: 2.31µM*; HT1080 IDH1KD tx: -10.8%; MCF10A rerep: -0.5%

Results for CCn1c(=O)cc(OCC(=O)N(C)c2ccc(OC)cc2)c2ccccc21 ?
KB-3-1 tox: inactive; KB-V1 MDR tox: inactive

Results for COc1ccc(CN2C[C@@H](CO)O[C@@H](n3cnc4c(NCc5cc(OC)c(OC)c(OC)c5)ncnc43)C2)cc1 ?
HT1080NT lethal: -19.9%; KB-3-1 tox: inactive; KB-V1 MDR tox: inactive; HT1080 IDH1KD tx: -8.4%

Results for Cc1cc(C)cc(NC(=O)c2ccc(CN3CCc4ccccc4C3)cc2)c1 ?
HT1080NT lethal: inconclusive; SW480 rereplic: -2.4%; KB-3-1 tox: inconclusive; KB-V1 MDR tox: inconclusive; HT1080 IDH1KD tx: 11.6µM*; MCF10A rerep: 20.6µM*

What do the screens show for `CCOc1c(Cl)cc(CNC(C)(C)CC(C)(C)C)cc1OC`?
HT1080NT lethal: inconclusive; SW480 rereplic: 4.1%; KB-3-1 tox: inconclusive; KB-V1 MDR tox: inconclusive; HT1080 IDH1KD tx: inconclusive; MCF10A rerep: 8.2µM*

What do the screens show for `Cc1cc(C(=O)CSc2ncnc3ccccc23)c(C)n1C1CC1`?
HT1080NT lethal: 0.0%; SW480 rereplic: -7.0%; KB-3-1 tox: inactive; KB-V1 MDR tox: inactive; HT1080 IDH1KD tx: -0.3%; MCF10A rerep: 2.1%

What do the screens show for `Cc1cc2cc3c(=O)[nH]c(=O)cc-3n(CC(O)C(O)C(O)CO)c2cc1C` (centres undefined)?
HT1080NT lethal: -7.6%; KB-3-1 tox: inactive; KB-V1 MDR tox: inactive; HT1080 IDH1KD tx: -13.9%

What do the screens show for `Cc1ccccc1NC(=O)Cc1nc(COC(=O)c2ccc(S(C)(=O)=O)c([N+](=O)[O-])c2)cs1`?
HT1080NT lethal: inconclusive; SW480 rereplic: 13.5%; KB-3-1 tox: inconclusive; KB-V1 MDR tox: inactive; HT1080 IDH1KD tx: 16.4µM*; MCF10A rerep: 3.66µM*

What do the screens show for `N#Cc1c(N)[nH]c2ccc(Sc3ccccc3)cc12`?
HT1080NT lethal: 3.26µM*; SW480 rereplic: 4.11µM*; KB-3-1 tox: 2.31µM*; KB-V1 MDR tox: 3.26µM*; HT1080 IDH1KD tx: 7.31µM*; MCF10A rerep: 0.92µM*

How did CCOC(=O)c1sc(Nc2nc(C)cc(C)n2)nc1C do in these assays?
HT1080NT lethal: -4.7%; SW480 rereplic: inconclusive; KB-3-1 tox: inconclusive; KB-V1 MDR tox: 9.2µM*; HT1080 IDH1KD tx: 0.9%; MCF10A rerep: inconclusive

Results for CS(=O)(=O)c1ccc(C(=O)OCC(=O)Nc2cc(C(F)(F)F)ccc2Cl)cc1[N+](=O)[O-] ?
KB-3-1 tox: inconclusive; KB-V1 MDR tox: inactive
